PubChem BioAssay AID1159580 (chemical genetic matrix, 2015)
Screen size: about 5,500 compounds; about 2,000 (36%) were called active. Another 18% or so got no clear call; they are omitted. Cut-off read from the data, not from the text of the source: active = normalized growth mostly below about 0.91 (no sharp cut-off); inconclusive = no clear call, values can overlap the other calls; inactive = mostly above about 0.92. Some of the results follow.

Assay: chemical genetic growth profiling, strain panel (AID 1159580);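 note: tested at 20 µM; growth read once vehicle control cultures reached saturation at 30 °C; 1 = growth at the plate median or of vehicle wells; lower values mean less growth of the strain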
Details: S. cerevisiae deletion strains, growth OD
[1] = locus YDR150W, strain NUM1, hits give low values
[2] = locus YGR078C, strain PAC10, hits give low values
[3] = locus YGR229C, strain SMI1, hits give low values
[4] = locus YMR263W, strain SAP30, hits give low values
[5] = locus YNL322C, strain KRE1, hits give low values
[6] = locus YPL241C, strain CIN2, hits give low values
[7] = locus YHR030C, strain SLT2, hits give low values

Measured: normalized growth

Fc1ccc(CN(C2=NCCN2)c2c(Cl)cccc2Cl)cc1
inactive: locus YAL040C, strain CLN3, hits give low values 0.945 | locus YCL061C, strain MRC1 (second series), hits give low values 1.01 | [1] 1.06 | locus YDR363W, strain ESC2, hits give low values 1.02 | locus YER002W, strain NOP16, hits give low values 1.02 | [2] 0.984 | [3] 1.01 | [4] 0.995 | locus YNL128W, strain TEP1, hits give low values 1.1 | locus YNL175C, strain NOP13, hits give low values 1.01 | locus YNL197C, strain WHI3, hits give low values 1 | locus YNL224C, strain SQS1, hits give low values 1.01 | [5] 1 | locus YOR083W, strain WHI5 (second series), hits give low values 1.05 | [6] 0.997

CC(C)(CO)[C@@H](O)C(=O)NCCC(=O)O
inactive: [7] 1.06 | locus YHR079C, strain IRE1, hits give low values 1.04 | locus YJL095W, strain BCK1, hits give low values 1.03 | locus YJR066W, strain TOR1, hits give low values 0.964 | locus YLR113W, strain HOG1, hits give low values 1.05 | locus YNL183C, strain NPR1, hits give low values 0.999 | locus YOR231W, strain MKK1, hits give low values 1.09 | locus YPL256C, strain CLN2, hits give low values 1.09

O=C(O)C12CC3CC(CC(Br)(C3)C1)C2
inactive: locus YAL013W, strain DEP1, hits give low values 1 | locus YBR229C, strain ROT2, hits give low values 0.972 | locus YDL101C, strain DUN1, hits give low values 0.984 | locus YDL134C, strain PPH21, hits give low values 1.02 | [1] 0.982 | locus YEL061C, strain CIN8, hits give low values 0.987 | [2] 0.99 | [3] 1.01 | [7] 1.06 | locus YHR087W, strain rtc3, hits give low values 0.988 | locus YJL187C, strain SWE1, hits give low values 0.945 | locus YJR043C, strain POL32, hits give low values 1.01 | locus YJR075W, strain HOC1, hits give low values 0.996 | locus YKL190W, strain CNB1, hits give low values 1.01 | locus YLR039C, strain RIC1, hits give low values 1.04 | locus YLR058C, strain SHM2 (second series), hits give low values 1 | locus YLR085C, strain ARP6, hits give low values 0.963 | locus YLR262C, strain YPT6, hits give low values 1.1 | locus YML094W, strain GIM5, hits give low values 0.991 | locus YMR219W, strain ESC1, hits give low values 0.998 | [4] 0.993 | locus YMR307W, strain GAS1, hits give low values 0.997 | locus YNL153C, strain GIM3, hits give low values 0.994 | locus YNL298W, strain CLA4 (second series), hits give low values 0.992 | [5] 0.993 | locus YNR030W, strain Alg12, hits give low values 0.997 | locus YOL006C, strain TOP1, hits give low values 1.05 | locus YPL055C, strain LGE1, hits give low values 0.976 | [6] 0.994 | locus YPR135W, strain CTF4, hits give low values 1.14
